Screening data: PubChem BioAssay, several laboratories
Only some compounds are listed: those with a hit (about 12% of all), similar ones and a draw of the others.
KCC2 mod: modulates chloride dependent transport by human KCC2; Q9H2X9; KCC2 cells, thallium flux FluoZin-2 fluorescence; B-score of Tl+ flux slope (higher = more flux/activation; lower = inhibition) at 10 µM; actives 2.2% (n = 190,000);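 active means thallium flux slope and its plate-corrected score both differing from the plate sample mean at a set confidence after two filtering rounds, in either direction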;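 further: slope of fluorescence scaled to starting intensity during 10 to 20 s after thallium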
L major viab: Leishmania major promastigote growth inhibition; Leishmania major promastigotes, resazurin fluorescence viability; inhibition, % at 10 µM; actives 9% (n = 200,000); in the data active means inhibition above about 50%;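 further: promastigotes grown with compound for 44 hours at 28 °C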
WT yeast gro inh: growth inhibition of WT yeast, mitochondrial fusion screen | mitochondrial fusion phenotypic screen, WT strain | inhibition, % at 10 µM | actives 2.1% (n = 190,000); in the data active means inhibition above about 58%; tested in S. cerevisiae
ROMK primary: human ROMK K+ channel modulation, primary screen | Tet-inducible ROMK, thallium flux fluorescence; actives lie on both sides | B-score at 10 µM | actives 2% (n = 130,000) | AID 1918;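 active means signal ratio slope over the read window, or its plate-corrected B-score, at least 3 SD from the plate mean, either direction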;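 further: B-score of the F/F0 ratio slope over 7 to 12 s after thallium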
Target sequence (P48048 whole entry, looked up): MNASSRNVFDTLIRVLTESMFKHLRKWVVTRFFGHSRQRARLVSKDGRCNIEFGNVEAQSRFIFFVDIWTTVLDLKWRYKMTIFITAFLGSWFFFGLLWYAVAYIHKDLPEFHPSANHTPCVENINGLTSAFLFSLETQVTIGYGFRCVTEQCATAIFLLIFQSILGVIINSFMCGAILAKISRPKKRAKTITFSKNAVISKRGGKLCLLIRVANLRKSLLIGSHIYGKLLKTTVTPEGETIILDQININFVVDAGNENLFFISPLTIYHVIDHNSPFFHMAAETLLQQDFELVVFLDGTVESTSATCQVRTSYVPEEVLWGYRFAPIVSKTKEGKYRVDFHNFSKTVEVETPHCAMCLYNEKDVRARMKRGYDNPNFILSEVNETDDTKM
Calpain2 inh: blocks pig calpain II enzyme activity. purified calpain II, fluorogenic peptide substrate, 30 min. inhibition, % at 16 µM. actives 0.37% (n = 220,000);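 active means inhibition above about 50%, limit read from the data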
ROMK hit retest: retested hit modulating human ROMK potassium channel. shares compounds with ROMK primary. ROMK thallium flux, fluorescence ratio; stronger effect = lower value. normalized thallium flux (F/F0 slope) at 10 µM. actives 54% (n = 3,000). AID 1917;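 active means Flux at 10 µM at least 3 SD below or above vehicle control mean in one or both replicates; inconclusive means no clear call, values can overlap the other calls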
Of the large screens only hits and unclear results are named; the others gave an inactive call (follow-up assays come after a bar, where shown).

CC1(C)CC(=O)/C(=C(\O)c2ccccc2)C(=NCCc2ccccc2)C1	none
CCCc1[nH]n(-c2ccc([N+](=O)[O-])cc2)c(=O)c1C(C)=NCc1ccncc1	none (no result: L major viab, WT yeast gro inh, ROMK primary)
CC(=O)Nc1ccc(S(=O)(=O)NCCC(=O)NCCc2ccc(F)cc2)cc1	none (no result: ROMK primary) | ROMK hit retest inactive
COC(=O)[C@@]1(Cc2ccc(F)cc2)[C@H]2c3cc(C(=O)N(C)C)n(CCc4ccc(OC)c(Br)c4)c3C[C@H]2CN1C(=O)c1ccccc1	ROMK primary -3.8 | ROMK hit retest 0.056
Cc1ccc(C)c(Nc2ccc(C(=O)NCCc3ccccc3)cn2)c1	ROMK primary 2.7 | ROMK hit retest inactive
O=C(/C=C\Nc1ccc2c(c1)OCO2)c1ccc2c(c1)OCO2	none (no result: KCC2 mod, ROMK primary) | ROMK hit retest 0.059
O=C(NCC(O)CO)c1ccc2[nH]c3ccccc3c2c1 (centres undefined)	none (no result: ROMK primary) | ROMK hit retest inactive
CC(=O)c1ccc(-n2nnnc2SCC(=O)Nc2sc(C)c(C)c2C#N)cc1	none
CCOC(=O)COc1cccc2c(=O)n(CC(=O)NCc3ccc(F)cc3)ccc12	ROMK primary 3.1 (no result: L major viab, WT yeast gro inh) | ROMK hit retest inactive
COc1ccc(CC(=O)NNc2ncnc3c2cnn3Cc2ccccc2)cc1OC	none (no result: L major viab, WT yeast gro inh, ROMK primary) | ROMK hit retest inactive
COc1cc(OC)c2c(C)cc(=O)oc2c1	none (no result: ROMK primary)
CCOc1cc(C=O)ccc1OCC(=O)N1CCCC1	none
COc1ccc(-n2c(C)cc(/C=C3\C(=O)NN(c4ccccc4)C3=O)c2C)cc1	none
CCN=C1SC(CC(=O)NCC)C(=O)N1CC (centres undefined)	ROMK primary 3 | ROMK hit retest inactive
COC(=O)c1ccc(Oc2cc(C)nc(-n3nc(C)cc3C)n2)cc1	WT yeast gro inh 70, ROMK primary 4.9 | ROMK hit retest inactive
COCCN1C(=O)C(CC(=O)Nc2ccc(C(=O)O)cc2)SC1=Nc1ccccc1 (centres undefined)	none
CC1(C)CCc2cc(-c3ccnc(=S)[nH]3)ccc2O1	none (no result: KCC2 mod, L major viab, WT yeast gro inh, ROMK primary) | ROMK hit retest inactive
COC(=O)C(=Cc1ccccc1[N+](=O)[O-])C(=O)OC	ROMK primary -2.6 (no result: L major viab, WT yeast gro inh) | ROMK hit retest 0.051
C=CCn1c(=O)/c(=C/c2ccc(O)cc2)s/c1=C(/C#N)c1nnc2n1CCCCC2	ROMK primary -1.1 (no result: KCC2 mod) | ROMK hit retest 0.053
O=C(/C(=C/c1ccc(Cl)cc1)c1nc2ccccc2[nH]1)c1cccs1	L major viab 100.5, ROMK primary -5.42 | ROMK hit retest 0.0567
C/C(=N\NC(=O)COc1ccccc1[N+](=O)[O-])c1cccs1	ROMK primary 1.4 (no result: KCC2 mod) | ROMK hit retest inactive
CCCc1cc(C(=O)Nc2ccccc2SC)no1	none (no result: ROMK primary) | ROMK hit retest inconclusive
O=C(OCC#CCSc1nnc(-c2ccccc2)o1)c1cccs1	none | ROMK hit retest 0.058
CC(C)OC(=O)NC(Nc1ccccc1C(=O)O)(C(F)(F)F)C(F)(F)F	none (no result: L major viab, WT yeast gro inh, ROMK primary) | ROMK hit retest inactive
Cc1ccc(S(=O)(=O)N2CCC(C)CC2)c([N+](=O)[O-])c1	none
OC1(c2ccccn2)COc2ccccc2O1 (centres undefined)	none (no result: L major viab, WT yeast gro inh, ROMK primary)
CC(c1ccccc1)N1C(=O)CC(Sc2ncccc2C(=O)O)C1=O (centres undefined)	ROMK primary 0.9 | ROMK hit retest inactive
CCOc1cc(CNC2CCCC2)cc(Cl)c1OCc1ccc(F)cc1	L major viab 100, ROMK primary -3.8 | ROMK hit retest 0.061
C/C(=N\NC(=O)CC#N)c1cc2ccc(O)cc2oc1=O	ROMK primary -3.4 | ROMK hit retest 0.056
CCOc1ccc(/C(O)=C/C(=O)C(=O)Nc2ccc(S(=O)(=O)NC(C)=O)cc2)cc1	none (no result: ROMK primary)
O=C(COC(=O)/C=C/c1ccc([N+](=O)[O-])cc1)NCc1ccc2c(c1)OCO2	none (no result: L major viab, WT yeast gro inh, ROMK primary) | ROMK hit retest inactive
CCN(CC)CCn1c(O)c(N=O)c2ccccc21	none
Cc1ccc(N/C=C(\C#N)S(=O)(=O)c2ccccc2)cc1	ROMK primary 2.5 | ROMK hit retest inactive
CC(C)(C)c1cnnn1-c1ccc(C(=O)CCl)cc1	L major viab 69 (no result: ROMK primary) | ROMK hit retest 0.054
CCC(=O)OCn1nnc2ccccc2c1=O	none
COc1ccc(C(=O)Nc2ccc3c(c2)nc(CCNC(C)=O)n3C)cc1	ROMK primary 2.97 (no result: KCC2 mod) | ROMK hit retest inactive
O=C1CCCc2nc3c(cc21)C(O)Oc1ccccc1-3 (centres undefined)	none (no result: KCC2 mod, ROMK primary) | ROMK hit retest inactive
COCCNC(=O)CSC1=N/C(=C/c2ccc(Cl)c(Cl)c2)C(=O)N1c1ccccc1F	none (no result: ROMK primary) | ROMK hit retest inactive
Cc1nc2nc(SCC(=O)c3cccc([N+](=O)[O-])c3)[nH]c2cc1Br	none (no result: ROMK primary)
S=C(NCCc1ccccc1)N1CCN(C23CC4CC(CC(C4)C2)C3)CC1	ROMK primary -7.94 | ROMK hit retest inconclusive
Cc1cccc(NC(=S)NNC(=O)c2cccc([N+](=O)[O-])c2)c1	none (no result: L major viab, WT yeast gro inh)
CC(=O)NCCC(=O)Nc1ccc(C(N)=O)cc1	none
COc1cccc(/C=C(/C#N)c2ccc(Cl)cc2)c1OCc1cccc(C(=O)O)c1	ROMK primary 2.38 | ROMK hit retest inactive
CCCN1CCC(NC(=S)Nc2ccc(S(N)(=O)=O)cc2)CC1	none
CC1=Nc2ccccc2/C1=C\c1sc(Nc2ccc(C)cc2)nc1O	L major viab 73.2, WT yeast gro inh 60.8, ROMK primary 2.01 | ROMK hit retest inactive
CCCc1cc(C(=O)Nc2ccc(F)cc2F)no1	none (no result: ROMK primary)
Cc1cccc(-c2nc(CN3CCCC(C(=O)NC4CCCCCC4)C3)c(C)o2)c1 (centres undefined)	ROMK primary -3.5 (no result: KCC2 mod) | ROMK hit retest 0.062
CCOC(=O)N1CCC(NC(=O)C(CC(C)C)NC(=O)C2CCCCC2)CC1 (centres undefined)	none
Cc1ccccc1Nc1c(-c2ccccn2)nc2c(C)cccn12	none
CCCNC(=O)Nc1ccsc1C(=O)OC	none
CCc1c(C)nc2ncnn2c1N1CCC(C(=O)Nc2cccc(C(C)=O)c2)CC1	none (no result: ROMK primary) | ROMK hit retest inconclusive
O=C1c2ccccc2C(Nc2ccc3c(c2)OCCO3)N1Cc1ccccc1 (centres undefined)	none (no result: ROMK primary) | ROMK hit retest inactive
COc1ccccc1NC(=O)c1oc2ccccc2c1NC(=O)c1cc(OC)c(OC)c(OC)c1	none (no result: WT yeast gro inh, ROMK primary, Calpain2 inh)
CCOC(=O)c1c(C)n(-c2ccc(C)cc2)c2ccc(OCC(O)CNCCCO)cc12 (centres undefined)	L major viab 80, ROMK primary -3.6 | ROMK hit retest 0.053
COc1ccccc1C(=O)N/C(=C/c1ccc(Br)cc1)C(=O)N1CCCC1	none
Cc1cc(C(=O)OC(C(=O)Nc2cccc(C(F)(F)F)c2)c2ccccc2)c(C)o1 (centres undefined)	none (no result: ROMK primary)
COc1cc(/C=C(/C(=O)c2cccs2)c2nc3ccccc3[nH]2)ccc1O	L major viab 100.3 (no result: ROMK primary) | ROMK hit retest 0.0553
Cc1ccc(-n2nnnc2SCC(=O)Nc2sc(C)c(C)c2C#N)cc1C	none (no result: ROMK primary) | ROMK hit retest inactive
COCCCn1c(C)nc2c(c1=O)c1nc3ccccc3nc1n2CCc1ccccc1	ROMK primary -3.96 (no result: KCC2 mod) | ROMK hit retest 0.0498
